# Laboratory results from PubChem BioAssay (NCATS).
# Records with an inconclusive call do not appear. A number with no mark means an inactive call. Calls of active or inactive are those of the source. Calls come from the whole dose curve.
# Assay: Cytotoxicity counterscreen for inhibitors of SARS-CoV-2 cell entry (AID 1645845); note: nearly all actives have a fitted effect of over 50% in size
# Settings: cell viability (SARS-CoV-2 entry assay cells); series mostly up to 57.1 µM
# From the text: Assay Provider: Wei Zheng, Ph.D.
# National Center for Advancing Translational Sciences, National Institute of Health, Rockville, MD.
# SARS-CoV-2 spike protein, within the viral envelope, mediates viral attachment and infection of host cells. The SARS-CoV-2 spike protein specifically binds to the host receptor ACE2 (Angiotensin-converting enzyme 2). This interaction promotes endocytosis of the viral particle, additional events lead to viral-host cell membrane fusion and release of the viral contents, allowing viral replication.
# While SARS-CoV-2 requires BSL-3 facilities for live virus work, pseudo-typed partices (PP) that incorporate SARS-CoV-2 spike proteins without replication elements could facilitate studies on viral entry mechanisms in a BSL-2 setting. This PP cell entry assay could also enable screening of small molecule compound libraries in BSL-2 setting to identify inhibitors of SARS-CoV-2 cell entry. To eliminate false positive compounds, ATP content cytotoxicity assay was screened in the same cell line.
# SEQUENCE No. (e.g., 1, 2, 3, etc.); […] (e.g., Cells, Incubation, Reagent, etc.); VALUE and DESCRIPTION.
# 1. Cells. Seed 1500 HEK293-ACE2 cells (Expi293F with stable expression of human ACE2) in 2 uL/well media (DMEM, 10% FBS, 1x L-glutamine, 1x Pen/Strep, 1 ug/ml puromycin) in white 1536-well assay plates (Greiner #782073).
# 2. Incubation. Incubate at 37 C with 5% CO2 overnight (~16 h).
# 3. Compounds. Dispense 23 nL/well compounds in DMSO via pin transfer.
# 4. Incubation. Incubate for 1 h at 37C 5% CO2.
# 5. Reagent. Dispense 2 uL/well of media (DMEM, 10% FBS, 1x L-glutamine, 1x Pen/Strep, 1 ug/ml puromycin).
# 6. Incubation. Incubate at for 48h at 37C 5% CO2
# 7. Reagent. Dispense 4 uL/well of ATPLite 1step luminescence assay reagent (PerkinElmer #6016739).
# 8. Incubation. Incubate for 15 min at room temperature.
# 9. Detection. Read luminescence signal (Viewlux plate reader, PerkinElmer). Data was normalized with wells containing cells as 100%, and wells without cells (media only control) as 0%.
# % is set by controls: 0 for no effect and ±100 for the full control effect.
Structure (SMILES),outcome,"activity change, negative = cytotoxicity"
CCC1C(C)=NN=C(c2ccc(OC)c(OC)c2)c2cc(OC)c(OC)cc21 (stereo not given),inactive,
CCCCCCC(=O)O[C@H]1CC[C@H]2[C@@H]3CC[C@H]4CC(=O)C=C(C)[C@]4(C)[C@H]3CC[C@]12C,inactive,
FC(F)OC(F)(F)C(F)Cl (stereo not given),inactive,
O=c1[nH]cc(N(CCCl)CCCl)c(=O)[nH]1,inactive,
C[C@@H](CO)NC(=O)[C@@H]1C=C2c3cccc4[nH]cc(c34)C[C@H]2N(C)C1,inactive,
O=[N+]([O-])C(Br)(CO)CO,inactive,
CC(C)(O)[C@@H]1[C@H]2OC(=O)[C@@H]1[C@]1(O)C[C@H]3O[C@]34C(=O)O[C@H]2[C@]14C,inactive,
O=C(C[C@@H]1NCCC[C@H]1O)Cn1cnc2cc(Br)c(Cl)cc2c1=O,inactive,
O=P(O)(O)C(Cl)(Cl)P(=O)(O)O,,3.8% [at 5.25 µM]
CCNC1(c2cccs2)CCCCC1=O (stereo not given),inactive,
CCNCC(O)c1cccc(O)c1 (stereo not given),inactive,
O=C(OCCN1CCCCC1)C(O)(c1ccccc1)c1ccccc1,inactive,
CC1=C2C[C@H]3[C@@H](CC=C4C[C@@H](O)CC[C@@]43C)[C@@H]2CC[C@]12O[C@@H]1C[C@H](C)CN[C@H]1[C@H]2C,inactive,
O=C/C=C/c1ccccc1,inactive,
O=[N+]([O-])c1ccccc1,inactive,
CC(=O)O[C@H]1CC[C@H]2[C@@H]3CCC4=CC(=O)CCC4=C3C=C[C@]12C,inactive,
CC1CCC(C(C)C)C(OC(=O)c2ccccc2N)C1 (stereo not given),inactive,
O=C(NCNC(=O)NC1C(=O)NC(=O)N1CO)NC1C(=O)NC(=O)N1CO (stereo not given),inactive,
Cn1sc(Cl)cc1=O,inactive,
CC[N+](C)(CC)CCOC(=O)C(O)(c1ccccc1)c1ccccc1,inactive,

Structure (SMILES),outcome,"activity change, negative = cytotoxicity"
C[C@]12CCC(=O)C=C1C=C[C@@H]1[C@@H]2CC[C@@]2(C)[C@H]1CC[C@@]2(O)CCC(=O)O,inactive,
CCCCNCC(O)c1ccc(O)cc1 (stereo not given),inactive,
CCCCC[C@@H](O)C1C(=O)OC(C)[C@H](O)/C=C/C=C/C=C/C=C/C=C(\C)C(O)C(O)C(O)C[C@H](O)C[C@H](O)C[C@H](O)C[C@H](O)C[C@@H]1O (stereo not given in full),inactive,
CCC(=O)O[C@@](Cc1ccccc1)(c1ccccc1)[C@@H](C)CN(C)C,inactive,
CCCC(=O)OC(C(Cl)(Cl)Cl)P(=O)(OC)OC (stereo not given),inactive [at 114 µM],
C=CC[C@]1(O)CC[C@H]2[C@@H]3CCC4=CCCC[C@@H]4[C@H]3CC[C@@]21C,inactive,
C/C(O)=C(\C#N)C(=O)Nc1cc(Br)ccc1Br,inactive,
CCOc1ccc2c3c1O[C@H]1[C@@H](O)C=C[C@H]4[C@@H](C2)N(C)CC[C@@]341,inactive,
CCC1(C)CC(=O)NC(=O)C1,inactive [at 114 µM],
CC[C@H]1CN2CC[C@H]1C[C@@H]2[C@@H](O)c1ccnc2ccc(OC)cc12,inactive,
c1ccc2sc(SNC3CCCCC3)nc2c1,inactive,
O=[N+]([O-])c1cc(I)c(O)c(I)c1,inactive,
C[C@]12CC[C@H](OS(=O)(=O)O)CC1=CC[C@@H]1[C@@H]2CC[C@]2(C)C(=O)CC[C@@H]12,inactive,
O=C1C[C@@H]2OCC=C3CN4CC[C@]56c7ccccc7N1[C@H]5[C@H]2[C@H]3C[C@H]46,inactive,
CCOC(=O)c1ccccc1C(=O)OCC,inactive,
CC(C)CCC(=O)O[C@H]1CC[C@H]2[C@@H]3CCC4=CC(=O)CC[C@]4(C)[C@H]3CC[C@]12C,inactive,
O=C(O)C(Cl)(Cl)Cl,inactive,
O=S(=O)(O)c1cc(O)ccc1O,inactive,
CC(N)Cc1ccc(O)cc1 (stereo not given),inactive,
CC(C)CCON=O,inactive,
